Inconclusive results are not listed. Active and inactive are the calls of the source. Rule for the calls, unless noted: active = hit-call score of the fitted dose curve at least 0.9, where 1 is the maximum; inconclusive = response in the unintended direction; inactive = score below 0.9.

Experiment [1] addresses Oxysterols receptor LXR-alpha (Homo sapiens) (UniProt Q13133). Kind of experiment: ATG_LXRa_TRANS: Attagene TRANS-FACTORIAL HepG2 Assay for human Liver X Receptor alpha (LXRa) (AID 2282980). Conditions: HepG2 Attagene TRANS reporter, LXRa transactivation. In outline: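 Transfect HepG2 with GAL4-UAS multiplex reporter constructs (TRANS format, chimeric receptor-GAL4); treat 24 h; extract RNA, reverse-transcribe, PCR-amplify, FAM-label, HpaI-digest; resolve fragments by capillary electrophoresis. Upward response vs DMSO.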

Experiment [2] deals with Oxysterols receptor LXR-beta (Homo sapiens) (UniProt P55055). The experiment can be described thus: ATG_LXRb_TRANS: Attagene TRANS-FACTORIAL HepG2 Assay for human Liver X Receptor beta (LXRb) (AID 2282981). To be noted: HepG2 Attagene TRANS GAL4-LXRb reporter, mRNA. The essentials:
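Liver-derived HepG2 cells transfected with Gal4-responsive reporters were dosed for 24 h. Activation was scored as rise in reporter mRNA, by RT-PCR and capillary electrophoresis, above DMSO baseline.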

The nature of experiment [3]: ATG_M_06_TRANS: Attagene TRANS-FACTORIAL HepG2 Assay for M06 Transcription Factor (Internal Marker) (AID 2282983).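 Note: reporter transcript level by RT-PCR then capillary electrophoresis fluorescence.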 Conditions: HepG2 Attagene TRANS M06 internal marker reporter. The essentials:
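Background control endpoint: reporter mRNA from transiently transfected HepG2 after 24 h dosing, detected by RT-PCR with capillary electrophoresis fluorescence. Analysed for gain versus DMSO.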

Experiment [4] in a line: ATG_M_32_TRANS: Attagene TRANS-FACTORIAL HepG2 Assay for M32 Transcription Factor (Internal Marker) (AID 2282984).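 Note: transcript level of a background control reporter unit measured by RT-PCR and capillary electrophoresis.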 Conditions: HepG2 Attagene TRANS M32 internal marker reporter. The essentials: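 Fluorescence-detected mRNA induction, HepG2 liver cells, 24 h after dosing. Multiple GAL4-UAS reporter units introduced by transient transfection; background-control endpoint analysed for gain of signal against DMSO.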

The target in experiment [5] is Transcriptional activator Myb (Homo sapiens) (UniProt P10242). Kind of experiment: ATG_Myb_CIS: Attagene CIS-FACTORIAL HepG2 Assay for human Myeloblastosis (Myb) Proto-Oncogene Transcription Factor (AID 2282986; active = hit-call score of the fitted dose curve at least 0.9, where 1 is the maximum; inactive = score below 0.9). To be noted: HepG2 Attagene CIS-FACTORIAL Myb reporter transcription; actives raise or lower the signal. In outline:
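Steps: transfect HepG2 with cis-regulated reporter units; dose with chemical for 24 h; isolate RNA, reverse-transcribe, PCR-amplify and FAM-label reporter sequences; digest with HpaI; resolve by capillary electrophoresis. Activity fitted in both directions relative to DMSO.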

In experiment [6] the target is Nuclear respiratory factor 1 (Homo sapiens) (UniProt Q16656). The experiment can be described thus: ATG_NRF1_CIS: Attagene CIS-FACTORIAL HepG2 Assay for human Nuclear Respiratory Factor 1 (NRF1) Orphan Gene (AID 2282987; active = hit-call score of the fitted dose curve at least 0.9, where 1 is the maximum; inactive = score below 0.9). To be noted: HepG2 NRF1 cis-element reporter, Attagene multiplex; actives raise or lower the signal. In outline: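 Fluorescence intensity of labelled reporter cDNA fragments, resolved by capillary electrophoresis, served as readout for NRF1 cis-element activity. Transiently transfected HepG2 cells were dosed for 24 hours; activity in either direction was fitted against DMSO negative control.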

The target in experiment [7] is Nuclear receptor subfamily 4 group A member 2 (Homo sapiens) (UniProt P43354). The experiment can be described thus: ATG_NURR1_TRANS: Attagene TRANS-FACTORIAL HepG2 Assay for human Nuclear Receptor Related Protein 1 (NURR1) (AID 2282985). Conditions: HepG2 Attagene TRANS reporter, mRNA readout. In outline:
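Chimeric NR-Gal4 proteins were expressed in human HepG2 cells bearing GAL4-UAS reporter units, and induced reporter mRNA was quantified 24 h post-dosing by RT-PCR and capillary electrophoresis.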

Experiment [8] has as its target Hepatocyte nuclear factor 4-alpha (Homo sapiens) (UniProt P41235). The experiment can be described thus: ATG_HNF4a_TRANS: Attagene TRANS-FACTORIAL HepG2 Assay for human Hepatocyte Nuclear Factor 4 alpha (HNF4a) (AID 2282982). To be noted: HepG2 HNF4a transactivation reporter, mRNA readout. In outline:
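Using HepG2 liver cells transfected with GAL4-UAS reporter units, chemical-induced mRNA increases were assessed after 24 hours. Fluorescent RT-PCR fragments were separated by capillary electrophoresis and compared with DMSO negative controls.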

Sequence of Oxysterols receptor LXR-beta (Homo sapiens) (P55055 whole entry, looked up, the tested form may be a part): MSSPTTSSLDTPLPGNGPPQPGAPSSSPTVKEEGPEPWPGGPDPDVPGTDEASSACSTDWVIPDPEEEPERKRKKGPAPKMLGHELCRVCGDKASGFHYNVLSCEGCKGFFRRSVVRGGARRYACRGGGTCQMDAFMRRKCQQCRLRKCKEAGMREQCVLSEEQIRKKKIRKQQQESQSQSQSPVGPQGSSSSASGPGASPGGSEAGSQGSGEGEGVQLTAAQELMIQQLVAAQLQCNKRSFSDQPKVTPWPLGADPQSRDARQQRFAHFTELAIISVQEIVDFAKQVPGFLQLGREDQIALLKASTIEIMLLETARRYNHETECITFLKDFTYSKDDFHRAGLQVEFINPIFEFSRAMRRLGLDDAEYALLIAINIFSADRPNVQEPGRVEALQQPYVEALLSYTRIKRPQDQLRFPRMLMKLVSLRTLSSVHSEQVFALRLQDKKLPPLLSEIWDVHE
Sequence of Oxysterols receptor LXR-alpha (Homo sapiens) (Q13133 whole entry, looked up, the tested form may be a part): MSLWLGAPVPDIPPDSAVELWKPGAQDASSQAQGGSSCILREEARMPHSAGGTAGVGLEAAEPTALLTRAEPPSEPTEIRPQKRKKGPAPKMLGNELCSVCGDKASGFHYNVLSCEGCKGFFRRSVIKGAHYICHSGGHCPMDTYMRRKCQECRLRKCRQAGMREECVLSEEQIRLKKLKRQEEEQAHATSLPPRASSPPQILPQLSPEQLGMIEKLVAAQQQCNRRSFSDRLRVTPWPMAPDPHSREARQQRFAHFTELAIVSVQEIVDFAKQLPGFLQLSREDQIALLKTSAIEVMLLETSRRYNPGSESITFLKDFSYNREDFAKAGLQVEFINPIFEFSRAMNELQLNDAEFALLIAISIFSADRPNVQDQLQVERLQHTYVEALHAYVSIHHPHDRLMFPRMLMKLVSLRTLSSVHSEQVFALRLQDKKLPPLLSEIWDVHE
Sequence of Transcriptional activator Myb (Homo sapiens) (P10242 whole entry, looked up): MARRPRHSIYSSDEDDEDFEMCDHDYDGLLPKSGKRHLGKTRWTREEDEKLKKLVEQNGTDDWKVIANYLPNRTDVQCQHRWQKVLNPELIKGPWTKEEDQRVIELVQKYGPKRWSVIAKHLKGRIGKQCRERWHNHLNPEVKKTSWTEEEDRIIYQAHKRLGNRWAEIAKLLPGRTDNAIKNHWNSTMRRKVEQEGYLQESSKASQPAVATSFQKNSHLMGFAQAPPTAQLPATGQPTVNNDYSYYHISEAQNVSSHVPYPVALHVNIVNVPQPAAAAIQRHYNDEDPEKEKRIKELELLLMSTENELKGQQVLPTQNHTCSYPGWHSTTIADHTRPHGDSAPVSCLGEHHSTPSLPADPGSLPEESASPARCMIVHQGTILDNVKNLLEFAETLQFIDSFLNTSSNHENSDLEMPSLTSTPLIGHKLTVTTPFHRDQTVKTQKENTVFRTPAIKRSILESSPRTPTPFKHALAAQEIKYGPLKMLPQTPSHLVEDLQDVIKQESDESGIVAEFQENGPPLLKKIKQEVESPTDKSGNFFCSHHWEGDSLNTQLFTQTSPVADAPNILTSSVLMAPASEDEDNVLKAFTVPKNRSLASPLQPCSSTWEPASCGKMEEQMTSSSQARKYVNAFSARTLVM
Sequence of Hepatocyte nuclear factor 4-alpha (Homo sapiens) (P41235 whole entry, looked up, the tested form may be a part): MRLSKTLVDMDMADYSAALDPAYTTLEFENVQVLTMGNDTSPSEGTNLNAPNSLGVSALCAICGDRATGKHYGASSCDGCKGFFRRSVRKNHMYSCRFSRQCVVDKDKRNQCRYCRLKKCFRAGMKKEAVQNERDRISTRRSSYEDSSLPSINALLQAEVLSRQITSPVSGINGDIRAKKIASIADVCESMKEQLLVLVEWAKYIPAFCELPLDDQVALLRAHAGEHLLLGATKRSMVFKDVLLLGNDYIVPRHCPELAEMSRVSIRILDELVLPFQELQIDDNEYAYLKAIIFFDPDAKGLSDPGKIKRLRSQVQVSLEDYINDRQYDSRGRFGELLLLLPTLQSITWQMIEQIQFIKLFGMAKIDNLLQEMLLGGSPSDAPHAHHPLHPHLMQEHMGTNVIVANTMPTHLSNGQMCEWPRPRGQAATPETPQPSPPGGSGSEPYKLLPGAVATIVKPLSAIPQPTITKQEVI
Sequence of Nuclear receptor subfamily 4 group A member 2 (Homo sapiens) (P43354 whole entry, looked up, the tested form may be a part): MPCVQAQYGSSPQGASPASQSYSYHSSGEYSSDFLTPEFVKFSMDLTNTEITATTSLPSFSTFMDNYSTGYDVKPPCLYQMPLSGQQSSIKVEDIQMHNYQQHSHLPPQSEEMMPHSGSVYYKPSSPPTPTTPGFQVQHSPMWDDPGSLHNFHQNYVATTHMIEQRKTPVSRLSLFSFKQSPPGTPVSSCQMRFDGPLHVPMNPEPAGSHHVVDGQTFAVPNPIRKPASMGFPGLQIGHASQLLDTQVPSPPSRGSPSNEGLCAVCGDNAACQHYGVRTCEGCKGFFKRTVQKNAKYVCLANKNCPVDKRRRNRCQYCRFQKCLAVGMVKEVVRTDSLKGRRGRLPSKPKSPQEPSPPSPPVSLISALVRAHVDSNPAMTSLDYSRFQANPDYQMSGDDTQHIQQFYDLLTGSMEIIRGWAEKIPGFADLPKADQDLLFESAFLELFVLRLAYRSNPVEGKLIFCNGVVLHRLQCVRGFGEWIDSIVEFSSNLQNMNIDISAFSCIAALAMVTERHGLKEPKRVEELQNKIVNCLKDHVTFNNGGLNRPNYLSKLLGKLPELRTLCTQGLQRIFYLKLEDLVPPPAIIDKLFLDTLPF
Sequence of Nuclear respiratory factor 1 (Homo sapiens) (Q16656 whole entry, looked up, the tested form may be a part): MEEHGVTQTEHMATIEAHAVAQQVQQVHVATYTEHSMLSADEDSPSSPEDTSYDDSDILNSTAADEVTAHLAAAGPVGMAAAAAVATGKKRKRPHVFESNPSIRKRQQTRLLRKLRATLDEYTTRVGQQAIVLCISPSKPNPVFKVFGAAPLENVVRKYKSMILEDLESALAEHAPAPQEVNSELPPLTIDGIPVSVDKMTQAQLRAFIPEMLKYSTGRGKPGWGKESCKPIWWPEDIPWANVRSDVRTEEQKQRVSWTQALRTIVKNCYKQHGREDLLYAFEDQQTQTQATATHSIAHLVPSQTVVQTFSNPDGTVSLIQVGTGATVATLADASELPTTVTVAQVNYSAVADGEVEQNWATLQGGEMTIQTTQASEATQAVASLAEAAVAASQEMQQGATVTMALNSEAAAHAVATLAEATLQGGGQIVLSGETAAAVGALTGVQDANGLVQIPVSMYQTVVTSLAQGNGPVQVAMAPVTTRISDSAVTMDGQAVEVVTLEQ

For `CCOC(=O)c1ccccc1OC`, the outcome in experiment [1], in experiment [2], in experiment [3], in experiment [4], in experiment [5] and in experiment [6] was inactive.
Turning to `C=C(C)C(=O)OCCOC(=O)CC(C)=O`, the outcome in experiment [1], in experiment [2], in experiment [4], in experiment [5] and in experiment [6] was inactive.
In the case of `CC(CCO)CCCC(C)(C)O` (stereo not drawn), the result in experiment [1], in experiment [2], in experiment [3], in experiment [4], in experiment [5] and in experiment [6] was inactive.
As for `C[Si](O[Si](C)(C)C)O[Si](C)(C)C`, the compound was classed as inactive in experiment [1], in experiment [2], in experiment [4], in experiment [7], in experiment [5] and in experiment [6].
With `Cc1ccc2ccccc2n1`, the outcome in experiment [1], in experiment [2], in experiment [4], in experiment [7], in experiment [5] and in experiment [6] was inactive.
As to `CCCCCCCCC=O`, the result in experiment [1], in experiment [2], in experiment [8], in experiment [3], in experiment [5] and in experiment [6] was inactive.
Turning to `Cc1ccc(C(=O)O)o1`, the call in experiment [1], in experiment [8], in experiment [3], in experiment [4], in experiment [7] and in experiment [5] was inactive. In addition, in experiment [6], the outcome was inactive.
In the case of `CC(=O)[O][Al][O]C(C)=O`, the call in experiment [1], in experiment [3], in experiment [7], in experiment [5] and in experiment [6] was inactive.
For `CCCc1ccccc1O`, the result in experiment [1], in experiment [3], in experiment [7], in experiment [5] and in experiment [6] was inactive.
Regarding `CC[Si](OC(C)=O)(OC(C)=O)OC(C)=O`, the result in experiment [1], in experiment [8], in experiment [3], in experiment [5] and in experiment [6] was inactive.
Regarding `CN1[C@@H]2CC(OC(=O)[C@H](CO)c3ccccc3)C[C@H]1[C@@H]1O[C@@H]12` (stereo partly drawn), the compound was called inactive in experiment [1], in experiment [3], in experiment [4] and in experiment [5].
On to `COc1ccc(NC(=O)CC(C)=O)cc1`, for which the result in experiment [1], in experiment [8], in experiment [3], in experiment [4], in experiment [7] and in experiment [5] was inactive. Also, in experiment [6], the compound was classed as inactive.
Turning to `CCN(CC)CCOC(=O)c1ccc(N)cc1`, the call in experiment [1], in experiment [4], in experiment [5] and in experiment [6] was inactive.
`C=O`: the compound was called inactive in experiment [1], in experiment [8], in experiment [4], in experiment [7], in experiment [5] and in experiment [6].
Take `CC(=O)Nc1ccc(CC(=O)O)cc1`: the compound was classed as inactive in experiment [1], in experiment [2], in experiment [5] and in experiment [6].
Turning to `N#Cc1nc(Cl)c(Cl)c(Cl)c1Cl`, the result in experiment [1], in experiment [3], in experiment [4] and in experiment [7] was inactive. Further, the AC50 is 5.77 µM (active) in experiment [8], 2.71 µM (active) in experiment [5] and 5.93 µM (active) in experiment [6].
With `CCCCCCCCCC=O`, the outcome in experiment [1], in experiment [3], in experiment [7], in experiment [5] and in experiment [6] was inactive.
In the case of `O=C(O)c1cccc(C(F)(F)F)c1`, the outcome in experiment [1], in experiment [8], in experiment [3], in experiment [4], in experiment [5] and in experiment [6] was inactive.
Take `CC(C)(C)c1cc(CCC(=O)NN)cc(C(C)(C)C)c1O`: the result in experiment [1], in experiment [2], in experiment [5] and in experiment [6] was inactive.
With `CC(C)[C@H]1CC[C@@H](C)CC1=O`, the result in experiment [1], in experiment [8], in experiment [3], in experiment [4], in experiment [7] and in experiment [5] was inactive. Moreover, the compound was called inactive in experiment [6].
For the compound `CCCCCCCCCCCCN(CCCCCCCCCCCC)CCCCCCCCCCCC`, the call in experiment [1], in experiment [3], in experiment [4], in experiment [5] and in experiment [6] was inactive.
For the compound `CCCC1CCC(=O)O1` (stereo not drawn), the compound was called inactive in experiment [1], in experiment [3], in experiment [7], in experiment [5] and in experiment [6].
For `COc1nc(C)nc(N)n1`, the compound was classed as inactive in experiment [1], in experiment [8], in experiment [3], in experiment [4], in experiment [7] and in experiment [5]. Also, the compound was classed as inactive in experiment [6].
Regarding `Clc1nc(C(Cl)(Cl)Cl)c(Cl)c(Cl)c1Cl`, the result in experiment [1], in experiment [8], in experiment [3], in experiment [4], in experiment [7] and in experiment [5] was inactive. The compound was called inactive in experiment [6].
Consider `CCCCOCCOCCOCCOCCO`, for which the compound was called inactive in experiment [1], in experiment [8], in experiment [3], in experiment [4], in experiment [7] and in experiment [5]. Moreover, the outcome in experiment [6] was inactive.
`Nc1nc2ccc([N+](=O)[O-])cc2s1`: the call in experiment [1], in experiment [8], in experiment [3], in experiment [4], in experiment [7] and in experiment [5] was inactive. Further, the outcome in experiment [6] was inactive.
With `CC(C)(C)c1n[nH]c(=S)n(N)c1=O`, the compound was classed as inactive in experiment [1], in experiment [8], in experiment [5] and in experiment [6].
Take `COc1ccc(O)cc1`: the compound was called inactive in experiment [1], in experiment [4], in experiment [7], in experiment [5] and in experiment [6].
Turning to `CCCCCC(=O)OCCc1ccccc1`, the compound was classed as inactive in experiment [1], in experiment [3], in experiment [4], in experiment [5] and in experiment [6].
As to `COC(C)CCO` (stereo not drawn), the AC50 in experiment [1] was 27.7 µM (active). The compound was classed as inactive in experiment [3], in experiment [7], in experiment [5] and in experiment [6].

The record behind these values is PubChem BioAssay (EPA / NIEHS).
